The nature of assay [1]: signal quenchers or enhancers, Cy5 substrate/SSB – biochemical, NIH Clinical Collection, E. coli SSB, artefact control for HCV NS3 helicase inhibitor project (AID 743268). Conditions: Cy5-oligo bound E. coli SSB, fluorescence interference.
Assay [2] has as its system Hepatitis C virus NS3 helicase. The experiment in a line: blockers of NS3h binding to DNA – biochemical, fluorescence polarization, NIH Clinical Collection, primary screen (AID 743270). As to conditions: NS3 helicase binding to Cy5-dT15 DNA, stronger effect = higher value, concentration not given here.
Assay [3] deals with Single-stranded DNA-binding protein (Escherichia coli (strain K12)) (UniProt P0AGE0). The experiment in a line: SSB-ssDNA binding inhibitors – biochemical, fluorescence polarization, NIH Clinical Collection, counter-screen for HCV NS3 helicase inhibitor project (AID 743271; in the data active = inhibition above about 28%). Conditions: E. coli SSB-DNA binding, stronger effect = higher value, concentration not given here.
A short description of assay [4]: compounds distorting NS3 helicase fluorescence signal – biochemical, NIH Clinical Collection, artefact control for HCV NS3 helicase inhibitor project (AID 743272).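 Also: HCV NS3 helicase with a Cy5 labelled single stranded DNA probe.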 As to conditions: fluorescence interference counterscreen, HCV NS3 helicase assay; stronger effect = lower value.
Assay [5] is described as follows: Wnt pathway potentiators raising nuclear beta-catenin – imaging, WNT3A-conditioned medium, mouse C2C12, NPC library, primary screen (AID 1117326; in the data active = nuclear beta-catenin stimulation mostly above about 4.2%, no sharp cut-off; inactive = mostly below about 10%). As to conditions: stronger effect = higher value.
Assay [6] can be described thus: stimulators of insulin release from INS-1E, primary screen, cell-based, 5 mM glucose, NPC library (AID 1117329;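 active = compound raises insulin release from rat beta cells at 5 mM glucose, no numeric limit stated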). As to conditions: rat INS-1E insulin secretion, at 10 µM, stronger effect = higher value.
The nature of assay [7]: growth inhibition of GSK3B-pretreated HCT116 cells – cell-based, CellTiter-Glo, 0.2 to 20 µM (AID 1117336;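 active = compounds lowering colon cancer cell viability after pretreatment blocking the GSK3B kinase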). Conditions: HCT116 viability after GSK3B inhibitor, at 20 µM, stronger effect = higher value.
Assay [8] is described as follows: inhibition of endothelial tube formation, primary screen, imaging, VEGF stimulated, CD31 staining, tube area, NPC library (AID 1117340;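 active = compound that reduces growth-factor-driven endothelial tube area in a mixed cell culture, no cutoff stated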). As to conditions: VEGF-stimulated ADSC/ECFC co-culture, at 10 µM, stronger effect = higher value.
Assay [9] in a line: GLP1 release stimulators, primary, NCI-H716, NPC library (AID 1117341;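 active = compound raises GLP1 secretion from the human gut endocrine cells, with no numeric limit stated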). As to conditions: NCI-H716 cells, at 10 µM, stronger effect = higher value.
Assay [10] can be described thus: HCT116 colon cancer cell growth inhibition, primary screen, CellTiter-Glo luminescence, NPC library (AID 1117342;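 active = compounds that lower survival of HCT116 colon cancer cells in the luminescence readout, no numeric limit stated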). Conditions: at 20 µM (top of the series).
The nature of assay [11]: reduced SW480 viability measured with CellTiter-Glo, NPC library, primary (AID 1117343;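 active = compounds that lower viability of the colon cancer cells in the luminescence readout, with no numeric limit stated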). As to conditions: CellTiter-Glo luminescence; at 20 µM (top of the series).
A short description of assay [12]: NPC library primary testing for decreased DLD-1 cell viability via CellTiter-Glo (AID 1117346;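 active = compounds that lower survival of DLD-1 colon cancer cells in the luminescence readout, no cutoff given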). Conditions: DLD-1 viability, CellTiter-Glo luminescence; at 20 µM (top of the series).
The target of assay [13] is 6-phosphogluconate dehydrogenase, decarboxylating (Homo sapiens) (UniProt P52209). The assay is described as follows: inhibition of human phosphogluconate dehydrogenase – biochemical, recombinant enzyme, NADPH absorbance, primary screen (AID 1159550;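 active = at least 20% inhibition of 6-phosphogluconate dehydrogenase activity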). Conditions: recombinant 6PGD, NADPH absorbance 341 nm; at 10 µM; stronger effect = higher value.
Assay [14] in a line: EMT-state selective cytotoxicity in co-culture – imaging, PC-3E GFP, TEM4-18 mCherry, primary screen (AID 1345086;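 active = compounds killing one labelled cell type while sparing the other, by normalised counts and ratio limits, not self-fluorescent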;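 also: cells exposed to compound for 72 h before imaging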;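 as to red/green cell ratio (normalised): normalised mesenchymal count divided by normalised epithelial count so high means epithelial killing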). Conditions: PC-3E GFP / TEM4-18 mCherry co-culture, imaging cell counts, at 1 µM.
A short description of assay [15]: MELAS cybrid and Rieske KO viability enhancers – cell-based, MELAS cybrids, Rieske KO mouse fibroblasts, CellTiter-Glo, primary screen (AID 1508586;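 active = mean z-score across replicates of 1.96 or higher in either the MELAS or the Rieske mutant cell line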;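 also: z relative to plate mean and SD of compound and empty wells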). Conditions: low glucose.
Assay [16] addresses NAD(+) hydrolase SARM1 (Homo sapiens) (UniProt Q6SZW1). The experiment in a line: blocking NAD cleavage by SARM1 SAM-TIR – cell lysate, NAD-Glo luminescence (AID 1508614;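 active = compound whose remaining NAD level is above about 45 nM, limit read from the data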;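 also: higher remaining NAD means stronger inhibition of SARM1 NADase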). Conditions: SAM-TIR HEK293T lysate NADase, at 1 µM, stronger effect = higher value.
Assay [17] concerns the target Mitogen-activated protein kinase 7 (Homo sapiens) (UniProt Q13164). The experiment in a line: Gal4-ERK5 driven luciferase induction – cell-based, HTS, primary screen (AID 1508626;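 active = luciferase signal above three times the same-plate solvent-only control wells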;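 also: luciferase driven by Gal4-ERK5 fusion binding five Gal4 sites before minimal TATA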). As to conditions: HeLa Gal4-ERK5 transactivation, 18 h, at 5 µM, stronger effect = higher value.
A further assay relates to F380Y. The assay is described as follows: BK channel mutant inhibitors and activators – cell-based, U2OS BacMam, thallium flux, beta subunits, selectivity assay, profiling panel (AID 1259406;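 active = thallium flux through the channel raised or lowered by more than 3 SD from vehicle-only wells, actives on both sides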;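 also: initial slope of Thallos dye fluorescence rise after thallium is added; log ratio against the mean of 0.3% DMSO vehicle wells on the same plate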). Conditions: U2OS BacMam BK variants, at 30 µM.
Assay [18] in a line: viability loss with induced miR-34 in A549 – imaging, A549 dox-inducible miR-34, nuclei and caspase counts, primary screen (AID 1347080;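 active = compounds whose cell count with miR-34 switched on is under 0.7 times the count with it off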). As to conditions: A549 miR-34 inducible, Hoechst nuclei count, 48 h.
Assay [19] is described as follows: P. berghei load reduction in hepatocytes – cell-based, HepG2, luciferase luminescence, HepG2 viability, primary screen (AID 624349; in the data active = parasite load remaining mostly below about 12%, no sharp cut-off; inactive = mostly above about 10%;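 also: 100% = mean of DMSO negative control wells on the same plate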). Conditions: P. berghei liver stage in HepG2, luciferase luminescence, concentration not given here; parasite load remaining: stronger effect = lower value; viability: measured here: HepG2 viability without parasites.
[20] abbreviates: MELAS cybrid survival, CellTiter-Glo 48 h, stronger effect = higher value.
Where [21] appears, read: Rieske KO mouse fibroblast survival, CellTiter-Glo 72 h.
The mark [22] stands for this setting: stronger effect = lower value, cell number ratio, induced over uninduced.
[23] abbreviates: measured here: relative caspase fold change +Dox/-Dox.
Setting [24] is: measured here: total cells with miR-34 induction, stronger effect = lower value.
Where [25] appears, read: measured here: total cells without miR-34 induction.

“And” between values parts separate entries of the source, which are not always exact repeats. Equal values may be shown once. The source made the active and inactive calls. Unless noted, no rule for the calls is given here.

Mitogen-activated protein kinase 7 (Homo sapiens), sequence (Q13164 whole entry, looked up, the tested form may be a part): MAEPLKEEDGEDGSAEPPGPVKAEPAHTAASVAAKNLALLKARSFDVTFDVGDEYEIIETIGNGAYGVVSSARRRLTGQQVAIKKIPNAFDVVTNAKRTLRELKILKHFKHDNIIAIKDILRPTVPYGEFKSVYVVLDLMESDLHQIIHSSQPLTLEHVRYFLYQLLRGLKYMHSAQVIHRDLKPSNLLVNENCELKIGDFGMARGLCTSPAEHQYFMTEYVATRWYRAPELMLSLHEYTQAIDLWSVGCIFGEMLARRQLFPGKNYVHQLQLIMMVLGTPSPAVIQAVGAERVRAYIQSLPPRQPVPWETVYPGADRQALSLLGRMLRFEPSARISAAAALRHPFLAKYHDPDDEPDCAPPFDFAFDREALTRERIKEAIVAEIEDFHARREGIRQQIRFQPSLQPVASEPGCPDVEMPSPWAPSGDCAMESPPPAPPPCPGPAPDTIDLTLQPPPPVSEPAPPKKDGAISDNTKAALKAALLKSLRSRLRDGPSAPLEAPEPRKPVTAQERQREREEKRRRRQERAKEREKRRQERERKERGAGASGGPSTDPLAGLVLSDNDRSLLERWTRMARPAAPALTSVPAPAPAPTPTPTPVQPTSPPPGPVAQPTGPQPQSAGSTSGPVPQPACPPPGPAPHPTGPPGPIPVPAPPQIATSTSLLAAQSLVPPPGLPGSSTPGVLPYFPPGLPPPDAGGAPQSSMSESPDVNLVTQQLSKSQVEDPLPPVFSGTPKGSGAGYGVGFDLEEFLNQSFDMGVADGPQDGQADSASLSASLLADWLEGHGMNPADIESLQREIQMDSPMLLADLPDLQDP
NAD(+) hydrolase SARM1 (Homo sapiens), sequence (Q6SZW1 whole entry, looked up, the tested form may be a part): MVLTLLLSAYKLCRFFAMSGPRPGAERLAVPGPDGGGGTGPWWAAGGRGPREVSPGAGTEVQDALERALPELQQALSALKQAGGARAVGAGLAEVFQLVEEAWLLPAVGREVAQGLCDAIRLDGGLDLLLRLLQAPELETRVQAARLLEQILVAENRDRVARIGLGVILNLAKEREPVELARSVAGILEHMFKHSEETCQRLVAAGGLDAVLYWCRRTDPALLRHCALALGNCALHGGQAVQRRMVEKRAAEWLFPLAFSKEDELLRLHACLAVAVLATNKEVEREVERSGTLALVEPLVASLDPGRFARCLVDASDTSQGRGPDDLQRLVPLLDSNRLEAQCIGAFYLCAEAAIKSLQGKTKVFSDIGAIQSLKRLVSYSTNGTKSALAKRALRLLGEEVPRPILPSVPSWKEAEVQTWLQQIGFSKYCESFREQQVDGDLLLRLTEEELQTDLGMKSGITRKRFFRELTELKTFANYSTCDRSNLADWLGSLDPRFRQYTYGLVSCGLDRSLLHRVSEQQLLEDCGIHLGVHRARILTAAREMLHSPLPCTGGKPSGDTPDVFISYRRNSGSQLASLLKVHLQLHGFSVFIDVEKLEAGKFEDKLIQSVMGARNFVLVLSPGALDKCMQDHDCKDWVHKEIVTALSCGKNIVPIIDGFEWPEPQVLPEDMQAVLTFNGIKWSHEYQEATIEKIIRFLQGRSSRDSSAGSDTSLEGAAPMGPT
6-phosphogluconate dehydrogenase, decarboxylating (Homo sapiens), sequence (P52209 whole entry, looked up): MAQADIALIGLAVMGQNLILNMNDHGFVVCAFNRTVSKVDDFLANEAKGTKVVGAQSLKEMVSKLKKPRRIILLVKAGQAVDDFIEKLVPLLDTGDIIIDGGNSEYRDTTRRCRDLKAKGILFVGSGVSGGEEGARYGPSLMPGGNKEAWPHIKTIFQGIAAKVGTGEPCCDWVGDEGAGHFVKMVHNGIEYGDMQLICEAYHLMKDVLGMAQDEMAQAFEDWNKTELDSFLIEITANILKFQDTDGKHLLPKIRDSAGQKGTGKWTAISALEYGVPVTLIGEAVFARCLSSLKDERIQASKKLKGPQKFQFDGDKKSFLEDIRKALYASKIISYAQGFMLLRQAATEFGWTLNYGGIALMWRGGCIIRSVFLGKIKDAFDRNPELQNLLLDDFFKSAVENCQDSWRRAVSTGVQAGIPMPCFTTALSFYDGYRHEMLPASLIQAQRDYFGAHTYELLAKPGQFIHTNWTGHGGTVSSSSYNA

As for `CC(=O)OCC[N+](C)(C)C`, the fluorescence ratio in [1] was 1.03 (inactive); in [4], 1.01 (inactive). Also, the inhibition in [2] is -0.45% (inactive); in [3], 0.29% (inactive); in [13], 14.7% (inactive). For the same compound, the nuclear beta-catenin stimulation in assay [5] (at 10 µM) was 0.6% (inactive); in assay [5] (stimulation, at 2 µM) it was 2.2%. In addition, the insulin secretion stimulation in [6] is 0.3% (inactive). In [7], the viability decrease is -38.1% (inactive). Moreover, the tube area decrease in assay [8] was 19.9% (inactive). The GLP1 secretion stimulation in assay [9] was -5.3% (inactive). For the same compound, the inhibition of viability in assay [10] is 10.1% (inactive). Moreover, the viability decrease (inhibition) in [11] is 2.1% (inactive); in assay [12], -14.9% (inactive). In addition, in assay [14] (actives lie on both sides, counts scaled to control wells, 1 = unselective), the red/green cell ratio (normalised) is 1.07 (inactive). In addition, the figures for the normalised cell number in [14] (measured here: epithelial PC-3E GFP cell survival) and in assay [14] (measured here: mesenchymal TEM4-18 mCherry cell survival) were 1.22 and 1.3, respectively. The z-score was -0.299 (inactive) and 0.505 (inactive) in assay [15] (setting [20]); -0.06 and -0.687 in [15] (setting [21]). Besides, the remaining NAD in assay [16] is 10 nM (inactive). The luciferase signal in [17] is 60 AU (inactive). For the same compound, the log fold change Tl+ flux in the assay with F380Y was 0.0119 (inactive).
As for `C[C@H]1C[C@@H]2[C@H]([C@@H](O)C[C@@]3(C)[C@H]2CC[C@]3(O)C(=O)CO)[C@@]2(C)C=CC(=O)C=C12`, the fluorescence ratio in assay [1] is 1.07 (inactive); in assay [4] it was 1.04 (inactive). In addition, the inhibition was -1.36% (inactive) in assay [2], 1.81% (inactive) in [3] and 12.4% (inactive) in assay [13]. Also, the nuclear beta-catenin stimulation in assay [5] (at 10 µM) is -1.3% (inactive); in assay [5] (stimulation, at 2 µM), 0%. Besides, the insulin secretion stimulation in [6] was 2.2% (inactive). The viability decrease in assay [7] was -8.4% (inactive). Also, the tube area decrease in assay [8] is -6.1% (inactive). Besides, in assay [9], the GLP1 secretion stimulation is 1% (inactive). Besides, in assay [10], the inhibition of viability is 2.5% (inactive). Also, the results for the viability decrease (inhibition) in assay [11] and in [12] were 3.7% (inactive) and -5% (inactive), respectively. The fold change in [18] (setting [22]) was 0.959 (inactive) and 0.809 (inactive) and 0.808 (inactive); in assay [18] (setting [23]), 0.739 and 1.35 and 1.33. Further, the cell count in assay [18] (setting [24]) was 7180 and 6410 and 5950; in assay [18] (setting [25]), 7490 and 7930 and 7360. Also, the z-score in [15] (setting [20]) is 0.0891 (inactive) and -0.0037 (inactive); in assay [15] (setting [21]), -0.286 and 1.09. Moreover, in [16], the remaining NAD is 10 nM (inactive). The luciferase signal in assay [17] is 100 AU (inactive). For the same compound, in the assay on F380Y, the log fold change Tl+ flux is 0.00302 (inactive).
As for `CC[C@H](C)C(=O)O[C@H]1C[C@H](O)C=C2C=C[C@H](C)[C@H](CC[C@@H](O)C[C@@H](O)CC(=O)O)[C@H]21`, in assay [19], the parasite load remaining is 98.4% (inactive). The viability in [19] is 77.5%. Further, the figures for the fluorescence ratio in assay [1] and in [4] were 1.01 (inactive) and 1 (inactive), respectively. The inhibition in [2] is -3.56% (inactive); in assay [3], -3.18% (inactive); in assay [13] it was -4.46% (inactive). For the same compound, the nuclear beta-catenin stimulation is -0.7% (inactive) in assay [5] (at 10 µM) and -0.3% in assay [5] (stimulation, at 2 µM). Further, the insulin secretion stimulation in assay [6] was 0.2% (inactive). Also, the viability decrease in assay [7] was -15.6% (inactive). Further, in [8], the tube area decrease was 22% (inactive). Also, in [9], the GLP1 secretion stimulation was -3.6% (inactive). Besides, the inhibition of viability in assay [10] is 12.4% (inactive). The viability decrease (inhibition) is 2.3% (inactive) in assay [11] and 5.1% (inactive) in assay [12]. For the same compound, the fold change in assay [18] (setting [22]) is 0.972 (inactive); in assay [18] (setting [23]), 0.983. Also, the results for the cell count in [18] (setting [24]) and in assay [18] (setting [25]) were 9020 and 9270, respectively. For the same compound, the z-score in assay [15] (setting [20]) is -0.583 (inactive); in [15] (setting [21]) it was -1.06. The remaining NAD in assay [16] is 10 nM (inactive). Moreover, the luciferase signal in assay [17] is 36 AU (inactive). The log fold change Tl+ flux in the assay on F380Y is -0.00852 (inactive).

(Values after PubChem BioAssay.)
